Compound activity deposited in PubChem by The Scripps Research Institute Molecular Screening Center.
An excerpt weighted towards active compounds, which were near 3.4% of everything screened.
MITF inh – inhibitors of human MITF | AlphaScreen MITF homodimerization, bead proximity signal | inhibition, % at 2.6 µM | 650,000 tested, 0.91% active | AID 1259374; in the data active = inhibition above about 50%;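 note: 0% = vehicle wells with protein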
Target sequence (O75030 whole entry, looked up): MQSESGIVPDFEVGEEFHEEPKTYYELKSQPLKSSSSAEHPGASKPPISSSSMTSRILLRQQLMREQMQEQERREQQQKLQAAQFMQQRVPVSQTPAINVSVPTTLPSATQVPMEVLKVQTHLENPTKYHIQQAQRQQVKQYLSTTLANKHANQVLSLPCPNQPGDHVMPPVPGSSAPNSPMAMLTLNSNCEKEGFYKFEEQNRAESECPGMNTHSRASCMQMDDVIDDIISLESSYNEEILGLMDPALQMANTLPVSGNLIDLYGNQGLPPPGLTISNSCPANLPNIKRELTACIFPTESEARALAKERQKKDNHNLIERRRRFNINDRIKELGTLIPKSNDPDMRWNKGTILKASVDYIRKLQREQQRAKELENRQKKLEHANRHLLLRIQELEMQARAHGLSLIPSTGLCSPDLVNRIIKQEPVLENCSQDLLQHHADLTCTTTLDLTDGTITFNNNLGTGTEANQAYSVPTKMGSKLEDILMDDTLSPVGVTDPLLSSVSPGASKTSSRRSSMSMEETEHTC
TEAD-YAP inh – TEAD-YAP interaction inhibition; HEK-TIYL cells, TEAD-Gal4/YAP UAS-luciferase luminescence; inhibition, % at 9.12 µM; 640,000 tested, 1.4% active; in the data active = inhibition above about 32%;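 note: 0% = median of test compound wells and 100% = reference inhibitor wells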
FBW7 activator – activators of human E3 ligase FBW7 | 650,000 tested, 0.13% active | normalized activity (activation), % at 26.1 µM | AlphaScreen FBW7–phospho-cyclin E peptide binding, activator screen | Q969H0; in the data active = normalized activity above about 1.9%;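 note: purified mutant Fbw7 with reduced substrate affinity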
GPR151 ag – activates the human receptor GPR151; Q8TDV0; PathHunter beta-arrestin GPR151 cells, luminescence; activation, % at 11.2 µM; 650,000 tested, 1% active; AID 1508602; in the data active = activation above about 4.9%;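 note: 0% = median of compound wells and 100% = cells with positive control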
* marks the source's active call; other numbers are inactive results; ! = a repeat was not active.

SMILES | MITF inh | TEAD-YAP inh | FBW7 activator | GPR151 ag
CCOc1ccc(C2Oc3ccc(Br)cc3C=C2[N+](=O)[O-])cc1OCC (configuration not stated) | 28.8 | 40.7* | -0.1 | -0.9
O=C(c1cc(-c2ccc(O)cc2)on1)N1CCCCC1 | 4.2 | 45.0* | 0.1 | -0.6
CCOC(=O)c1ccc(-n2sc3c(c2=S)-c2cc(C)ccc2NC3(C)C)cc1 | 75.8* | 10.2 | 0.3 | -1.0
NC(=O)c1oc2ccccc2c1NC(=O)c1ccc(Cl)cc1 | 5.8 | 4.5 | 0.0 | 0.0
CCCN1CCN(C(=S)Nc2ccc(C(=O)OCC)cc2)CC1 | -3.0 | 8.6 | -0.2 | -0.3
CC1CCCN(C2=NC(=O)/C(=C\c3ccc(O)cc3)S2)C1 (configuration not stated) | -4.0 | 61.0* | 0.0 | -1.7
Cc1cccc(CCNC(=O)Cn2ncc3c(=O)oc4ccc(C)cc4c32)c1 | -1.2 | -1.7 | 0.1 | -0.1
CCN(CC)c1ccc2nc3c4ccccc4c(=O)cc-3oc2c1 | 7.8 | 34.4* | 0.1 | 1.6
CCCNc1nc(OC)nc(-c2ccc(N3CCOCC3)nc2)n1 | 1.5 | -13.7 | -0.2 | -0.5
Fc1ccc(-c2cc(C(F)(F)F)nc(NCc3cccnc3)n2)cc1 | 14.1 | 40.0* | 0.0 | -0.2
CN(CC(=O)O/N=C(\N)c1cccnc1)S(=O)(=O)c1ccc(Br)cc1 | 20.8 | 4.6 | 0.7 | -0.6
CC(=O)Nc1ccc(C(=O)N2CCN(c3cccc(C)c3C)CC2)cc1 | -5.1 | -10.9 | -0.1 | 1.2
COc1ccc(NS(=O)(=O)c2cc(Br)cc3c2N(C(C)=O)CC3)cc1 | 9.8 | 44.2* | 0.1 | 1.0
CCOC(=O)N1CCN(c2cccc(C)c2C)CC1 | -0.1 | 0.7 | 0.1 | -0.5
Cc1sc2ncnc(NC(C)c3ccc(-n4ccnc4)cc3)c2c1C (configuration not stated) | 4.7 | 46.8* | -0.1 | 0.9
Cc1cc(Nc2ccc3c(c2)OCCO3)nc(-n2nc(C)cc2C)n1 | 5.2 | 87.5* | -0.3 | -1.5
CC(=O)NC(=S)NNC(=O)c1ccccc1OCc1ccccc1 | 0.5 | 62.7* | -0.6 | -1.9
CCOc1ccc(-n2nnnc2-c2nc3ccccc3s2)cc1 | 13.5 | 42.4* | 0.1 | 0.9
O=C(c1cc(-c2ccc3c(c2)OCO3)on1)N1CCCC1 | -14.2 | 41.1* | -0.1 | -2.1
COc1ccc(NC(=O)c2cnn3c(C(F)(F)F)cc(-c4ccc(F)cc4)nc23)c(OC)c1 | -26.2 | -9.9 | -0.5 | 1.6
O=S(=O)(NCc1cccnc1)c1ccc(Cl)cc1 | -7.1 | -3.2 | -0.1 | -0.8
CC(C)CNC(=O)c1cnc2scc(-c3ccc(Cl)s3)n2c1=O | 9.4 | 9.9 | -0.1 | 0.2
COc1ccc(-n2cc(-c3ccccc3)c3c(Nc4ccccc4)ncnc32)cc1 | 0.8 | -3.7 | -0.1 | 1.3
O=C(COc1ccc([N+](=O)[O-])cc1)Nc1ccccc1Br | -13.8 | -2.3 | 0.0 | -1.0
CN1C(C(=O)Nc2ccccn2)=C(O)c2sccc2S1(=O)=O | 8.8 | -4.5 | 2.0*! | -0.3
SMILES | MITF inh | TEAD-YAP inh | FBW7 activator | GPR151 ag
CSc1ccc(C2C(C#N)=C(N)N(c3cccc(C(F)(F)F)c3)C3=C2C(=O)CCC3)cc1 (configuration not stated) | 1.1 | 5.7 | 0.0 | 0.3
CC1CCCCN1CCCNc1ccc(N2C(=O)CCCC2=O)cc1[N+](=O)[O-] (configuration not stated) | -1.1 | -0.1 | -0.1 | 0.0
CCCC(=O)NC(c1ccco1)c1c(O)ccc2ccccc12 (configuration not stated) | 10.8 | 1.2 | -0.1 | -1.2
O=C(O)CCCN1C(=O)/C(=C/c2c(F)cccc2Cl)SC1=S | -4.3 | 59.8* | 0.1 | 1.7
CC(C)CNC(=O)CN(c1ccccc1)S(C)(=O)=O | -2.5 | 0.1 | 0.0 | 0.0
Cc1cc(=O)[nH]c(N/N=C/c2cc(Br)cc(Br)c2O)n1 | 5.5 | 3.5 | -0.2 | -0.4
CNCC(O)Cn1ccc2ccccc21 (configuration not stated) | 3.8 | 11.9 | 0.0 | 1.2
Brc1ccccc1Cn1cnc2ccccc21 | -4.7 | 10.7 | -0.1 | 0.7
O=S(/C=C(\F)C(F)(F)C(F)(F)C(F)F)Cc1ccccc1 (configuration not stated) | -3.2 | 50.1* | 0.1 | 2.1
CC(=O)Nc1ccc(NC(=O)c2ccc3nc(-c4cccc(C(C)=O)c4)sc3c2)cc1 | -16.8 | 1.2 | 0.0 | -0.9
Cc1cn2c(=O)c(C(=O)N(C)CC(=O)N(C)C)cnc2s1 | -0.8 | 2.2 | -0.1 | -0.6
COc1cccc(Nc2cc(N3CCCCC3C)c3noc4c3c2C(=O)c2ccccc2-4)c1 (configuration not stated) | 69.0* | 5.8 | -0.5 | -1.4
Cc1cc(C(=O)N(CCn2cccn2)c2nc3c(F)cccc3s2)on1 | -3.3 | -27.4 | -0.2 | 3.1
